Results taken from the supplement of paper PMC11417369.
± gives the standard deviation of the averaged measurements. Whole data set: some 25,000 sequences, median “ln(normalized median fluorescence intensity)” near 10, cut for the highest 2% near 12. This excerpt belongs to a sample that is enriched for the highest values.

What follows are sequences tested on PfAP2-G AP2 domain (GST-tagged) (assay: gcPBM binding intensity (ln(normalized median fluorescence intensity)); higher = stronger DNA binding).
Summary of the method: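 Binding intensity is the highest Masliner-normalised natural-log median intensity over replicate spots in either probe orientation. To obtain it, GST-tagged P. falciparum DNA-binding domains made in E. coli were incubated for 1 h on an Agilent 4 × 180k array of primer-extended double-stranded 36-bp intergenic genomic probes plus negative controls. Detection used Alexa488 anti-GST antibody with scanning at 488 nm.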

Sequence	gcPBM binding intensity (ln)
TTTTATTTATCTTAATGTACACATTTATATATATAT [XGTACX_site8588]	11.7 ± 1.3
ACGTATGTATATTACACACATACATATTATTCACTA [CACACA_site204]	10.1 ± 0.16
TTATATTTTTACAAGAGTACATATATATATATATAT [XGTACX_site5383]	11.4 ± 1.1
ATTAAAGTTATAAATTCACACATGTAAATGTATTTA [CACACA_site5279]	9.85 ± 0.11
CTTAAAATGATAATATGTACACATAAATAATATATA [XGTACX_site8330]	11.5 ± 0.76
TATAATATATTTTAATGTACGTACATCCCGATTAAT [XGTACX_site7651]	11.7 ± 0.86
TATAAAAAATTATGTTGTACGTAATATAAAATTTGT [XGTACX_site7122]	11.4 ± 0.86
GGGGGGAGGGTGAATACACACGTAATAATCATAAAC [CACACA_site8502]	11.6 ± 0.79
AAAAAAAAAAAAAAAAGTACACACTTTTGCCTACAT [XGTACX_site6583]	11.6 ± 0.86
AACGATATAGGTACTACACACATTATGTCATCCTAT [CACACA_site7205]	11.2 ± 0.77
AAAAAATACCAAAGGGGTACTTACACATAATACTTA [XGTACX_site2111]	11.4 ± 1.1
AGATAAAATAAATACACACACATAAATACGTACAAA [CACACA_site4739]	11.7 ± 0.74
CACACCCACAAAAACACACACAAAGGTGTTCTTATA [CACACA_site1293]	10 ± 0.13
ATATATATATAGTGTTGTACATTTAAAAATAATATA [XGTACX_site2627]	11.2 ± 0.78
TCCTCGCGTAATACTTTTCAAATAAAAAAAATAAAA [TGCATGCA_negctrl_site403]	10.5 ± 0.48
ATCTAATAAAAATACACACACATATGATTTGTGAAT [CACACA_site1867]	10.1 ± 0.28
AATACAATAAAAAAAAGTACACATGTATAAAAAATT [XGTACX_site8270]	11.6 ± 0.8
AATGGAAATTTTTCTTGTACACATATATGACATGTT [XGTACX_site1691]	11.3 ± 0.86
TATATAAAGCATTGTAGTACTACCAATATTTTTTTT [XGTACX_site3523]	11.6 ± 1
TATACACATATATAAAGTACATATATGTGTAAAAAA [XGTACX_site8582]	11 ± 0.64
ACAAAATTTACAAAATGTACAAAGTATGTGTTTTAT [XGTACX_site6462]	10.7 ± 0.36
ATTGTTTATATTGATTGTACTCATTTTTTTTTTATT [XGTACX_site1946]	11.5 ± 0.99
AATAATTGTTAAAGGTGTACAATACGTATGTAAGAA [XGTACX_site1328]	11.5 ± 0.95

Sequence	gcPBM binding intensity (ln)
AATATATATTCATGTGTACACACAAAAAAAAATAAA [CACACA_site8690]	11.6 ± 0.84
ATAGTCTTAATGACTACACACCTAACTATGCATGCA [CACACA_site5084]	9.88
AGATATTAAAACGTTACACACATTTATATATCTTCT [CACACA_site908]	9.74 ± 0.2
ATATTTATTTATTTATGTACGCACACAGTTGATATT [XGTACX_site5808]	11.7 ± 1
AATAAATTCATGAATTGTACGTAATGATAACATGAA [XGTACX_site2591]	11.3 ± 0.75
AACAATGTTTTCTTGTGTACACATCATTAAAGAAAA [XGTACX_site4726]	11.6 ± 0.88
TACACATGTTTAAAATGTACGTTTTATAACACACAC [XGTACX_site8229]	11.3 ± 0.82
ATATATGAAAATATATGTACACAACATATAAAATAG [XGTACX_site5132]	11.4 ± 0.83
GAATACACCACGCACACACACTTGAGAAAAAATAAA [CACACA_site7747]	10.6 ± 0.56
AAAAAAAAAATTGAAAGTACACAAATGGGGTATTAT [XGTACX_site3960]	11.5 ± 0.87
CTTAAATTGAAATGTTGTACAAAGTAAAAACAATGA [XGTACX_site2123]	11.2 ± 0.86
AAAAATATAATATAATGTACACAAAAAAAAAAAAAT [XGTACX_site4914]	11.6 ± 0.91
TATAAATTTTTATTTACATGCAGTTATTATTTCCAT [TGCATGCA_site41]	10 ± 0.18
TATAAAATATATATCTGTACGTATTTTATTTTTTAT [XGTACX_site6257]	11.4 ± 0.88
TACATAAATACATACACACACATATAACCAATGTAG [CACACA_site5243]	10.3 ± 0.11
AAACAAAATGGTAACACACACATATATAAATATGTA [CACACA_site6994]	10.2 ± 0.35
TTTTTTTTTTTATGTGCACACAAAAGATGCTTATAT [CACACA_site2347]	10.6 ± 0.53
AGCATAAACAATTTTTGAAAAAATATACACTCATAG [CACACA_negctrl_site890]	9.935 ± 0.007
TTTGTTGGTATGGTTACACACATTTAGGAAATAAAA [CACACA_site1411]	10.4 ± 0.34
ATTTAAAAAATATATTGTACATATTTTATTATGTTT [XGTACX_site2984]	11 ± 0.63
AAAATAAAATAAAATACACACATACATACATACAAA [CACACA_site5366]	10.01 ± 0.028
ATTGTTTTTTTTTCTTTGTGGAATGAATGAATATAT [XGTACX_negctrl_site603]	10 ± 0.19
TAGTTTTCTTAAAGATGTACTTATTAAAAATAAACT [XGTACX_site1001]	11.3 ± 1.1

Sequence	gcPBM binding intensity (ln)
ATTAGGCATATTTTCTGTACACAATAATAAAAAAAA [XGTACX_site3957]	11.6 ± 0.91
AAATTAAATAAATTTACACACTAAAAATTACAGATA [CACACA_site4722]	9.88 ± 0.028
ATACATATATAAATACGTACATATATAATTATATAT [XGTACX_site8178]	11.6 ± 0.93
AATTTTGTTAAAAGGACACACAATTCAATATATTAA [CACACA_site647]	11.1 ± 0.73
TATATATATATAATGTGTACATACTAAATAGAGGAC [XGTACX_site4153]	11.7 ± 1.1
TTCATATGGAATAAAAGTACGTATTAAAACAATTTT [XGTACX_site8742]	11.1 ± 0.59
CTCAATATATTTGATTTACACACTTACAATGTATAT [CACACA_site8982]	10.04 ± 0.078
TATATAATATATTTATGTACGTATTTAAAAATTTAT [XGTACX_site160]	11.6 ± 0.98
AATTATTTTAGAAACACACAAATTAGAAAAAACATA [CACACA_site7673]	10.2 ± 0.24
TATATATAAGAAAAAAGTACAGATATATATATATTC [XGTACX_site4788]	11.6 ± 1.1
AATTTTCATTTTAGAAGTACACACAAAAAATAAAAT [XGTACX_site4426]	11.7 ± 1.1
CCAACATTTTTTAGAAGTACATTTTTATATTTATTA [XGTACX_site5179]	11.3 ± 0.83
AATATTTTTAATTAATGTACATATTTATTATATAAA [XGTACX_site5112]	11.2 ± 0.76
GTTTTTTATAATTGTAGTACAAGAAGATATTTTTAT [XGTACX_site5443]	11.5 ± 0.86
TATGTTCCGAAGGTTGTACACACATAGAAATATACA [CACACA_site9285]	11.6 ± 0.8
TTTATATGTTTTAAGTGTACACATATAATGTATTTT [XGTACX_site3069]	11.6 ± 0.91
ACCATACATACATACACACACACACGCATATTTATA [CACACA_site7386]	10.4 ± 0.28
GATTATATATGAAAATGTACAAATATATATATATAT [XGTACX_site5963]	10.8 ± 0.28
TTTTCAATATATATTTGTACTTTATTTTATGATATT [GTGCAC_negctrl_site732]	11.2 ± 0.75
TATATGTGGGTTTTTTTTATGTGTTTTTCTTTTTTT [CACACA_negctrl_site936]	10.2 ± 0.18
TATACATTTATGTACACACACATATCTGTATATTTA [CACACA_site5617]	11.5 ± 0.97
TTATTTATTTTTATATGTACACAAAAAAAAAAAAAA [XGTACX_site1459]	11.5 ± 1.1
ATAATATATTTTTGTAGTACACTTCTGGTAATATCG [XGTACX_site2402]	11.7 ± 1

Sequence	gcPBM binding intensity (ln)
CACCCACACCAACACACACACATATATAATATATAT [CACACA_site595]	10.3 ± 0.33
TTCAAAGGGAAATTAACACACACATATATATATATA [CACACA_site8777]	10.2 ± 0.67
TAGTAATATATATTTTGTACATAAAATAATATATAA [XGTACX_site7971]	10.9 ± 0.59
AAAAAAAAAAAAAGTACACACATACATATAAATATA [CACACA_site8533]	11.5 ± 0.86
AAAAAAAAATGTCATGGTACACAATTTTTTCTTTTT [XGTACX_site4505]	11 ± 0.56
ATAAACATCGGTAGTACACACATTCATGTACTTGAT [CACACA_site3037]	11.8 ± 1
TGATAACCAAAAAGGGGTACATACACAAAAAAATAC [XGTACX_site1254]	11.7 ± 0.91
AAATTTTAATTAGACTGTACACATTTTAGAATAATT [XGTACX_site4819]	11.6 ± 0.92
AATAGTAATTTGAATACACACAATAATATATTTATA [CACACA_site7055]	9.96 ± 0.042
ATAAAATAATTAATGGGTACATAATTAAATAAAGAG [XGTACX_site3309]	11.3 ± 0.66
TTTGTAATAAACTACTTTTTTTTTTTTTTTTTTTTT [CACACA_negctrl_site571]	10.9 ± 0.35
AATAAATATTCATTTTGTACATATTTTTCGTATATG [XGTACX_site6104]	10.9 ± 0.57
TTAGGTATATATAAACGTACTCACAATATCATATAA [XGTACX_site8743]	11.1 ± 0.71
TATATTAATAATAAGTGTACATATATATATATTTTT [XGTACX_site288]	11.3 ± 0.81
TATATATATATATATACATGCATACATATACATACA [TGCATGCA_site897]	10 ± 0.22
AATATATCTTTTTACGGCAACCATATTTTTCCCATT [CACACA_negctrl_site963]	10.21 ± 0.064
TAGTATAATATGAACACACACACACGCACAAAAAAA [CACACA_site7035]	10.4 ± 0.2
TTGTTAATATGATAAAAGAGGAATATTCTCTTCCTA [GTGCAC_negctrl_site659]	9.48 ± 0.14
TTGCTGTATTTATTTTGTACACATTTGGCATTATAT [XGTACX_site3408]	11.2 ± 0.73
GACATTTCTTGGGATACATGCATGTCCCAGAACAAA [TGCATGCA_site271]	10.6 ± 0.4
